Bioassay records from PubChem BioAssay.
Most compounds without a hit are left out; they make up all but 2.2% or so of the library.
VLA-4 inh = inhibition in a human VLA-4 binding assay. P13612. VLA-4 expressing cells, ligand binding flow cytometry. inhibition, % (about 7 µM as worked out from the volumes in the protocol). 330,000 tested, 0.2% active. AID 2557; in the data active = inhibition above about 50%
V-ATPase pHluor = regulators of yeast V-ATPase proton transport. AID 504577. S. cerevisiae, pHLuorin cytosolic pH fluorescence. 350,000 tested, 0.37% active. response, % at 10 µM; in the data active = response mostly above about 7.3%, no sharp cut-off; inactive = mostly below about 5.4%; also: actives read high
Granule exo inh = blocks lytic granule exocytosis. TALL-104 LAMP-1 surface exposure, flow cytometry; cells stimulated with thapsigargin and PMA. 360,000 tested, 0.66% active. inhibition, % at 10 µM. AID 651702;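 active = inhibition above about 55%, limit read from the data; inconclusive = no clear call, values can overlap the other calls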
m5-HT2A agonist = agonists of mouse serotonin 5-HT2A receptor (HTR2A); P35363; CHO-K1 mHTR2A beta-arrestin complementation, luminescence; percent of 30 µM serotonin response; activation, % at 7.6 µM; 360,000 tested, 0.66% active;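 active = activation above a run cutoff, the mean activation of all tested compounds plus 3 SD, cut at about 14% in these data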
MEX-5 binding = C. elegans MEX-5 TCR-2 RNA binding activity; Q9XUB2; 300,000 tested, 0.38% active; MEX-5/FITC-TCR2 RNA binding, fluorescence polarization; stronger effect = lower value; activity score (negative = inhibition of binding), % at 10 µM;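 active = inhibition past about -25% in most replicates, and total fluorescence under double the plate's negative control median, limit read from the data; inconclusive = replicates evenly split on the limit, or fluorescence at least double controls; inactive = too little inhibition in most replicates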
GASC-1 inh = human JMJD2C demethylase inhibition; GST-JMJD2C(1-420) H3K9me3 demethylation, DELFIA europium; inhibition, % at 2.35 µM; 330,000 tested, 0.069% active; AID 2099;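 active = more than half of a compound's replicate wells show inhibition beyond 50%, single wells judged on their own value; inconclusive = some, but no more than half, of replicates pass 50% inhibition; inactive = no replicate passes 50% inhibition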;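 also: signal counts dimethyl H3K9 product captured on neutravidin plate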
Target sequence (Q9H3R0 1-420 limits assumed): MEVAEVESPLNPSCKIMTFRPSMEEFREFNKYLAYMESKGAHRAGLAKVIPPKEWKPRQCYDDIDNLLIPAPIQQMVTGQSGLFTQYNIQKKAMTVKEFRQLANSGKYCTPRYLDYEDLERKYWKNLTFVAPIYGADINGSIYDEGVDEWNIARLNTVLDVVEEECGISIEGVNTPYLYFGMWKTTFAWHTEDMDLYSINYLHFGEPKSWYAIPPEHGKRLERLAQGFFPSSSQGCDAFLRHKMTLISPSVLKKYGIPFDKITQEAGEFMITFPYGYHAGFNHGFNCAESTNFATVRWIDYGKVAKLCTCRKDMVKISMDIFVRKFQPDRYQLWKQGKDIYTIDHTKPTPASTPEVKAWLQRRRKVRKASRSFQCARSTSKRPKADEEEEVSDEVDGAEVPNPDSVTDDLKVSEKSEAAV
Each line names hits and unclear results; the compound was inactive in the other large screens.

Cc1[nH][nH]c(=O)c1C(c1ccc(O)c([N+](=O)[O-])c1)c1c(C)[nH][nH]c1=O	MEX-5 binding -48.4
CCc1ccc[n+](-c2[nH]c(=O)sc2/C=N/NC([S-])=Nc2ccccc2)c1	MEX-5 binding -55.4
CCCCn1c(=N)n(CC(O)c2ccccc2)c2ccccc21 (centres undefined)	none
O=C(COC(=O)c1ccc(-n2cnnn2)cc1)Nc1cc(Cl)ccc1F	none (no result: MEX-5 binding)
COc1ccc(S(=O)(=O)Nc2cc(SCC(=O)O)c(O)c3ccccc23)cc1	MEX-5 binding -53.1
Cc1ccc(CC(=O)NCc2ccc(F)cc2)cc1	none
CC(C)c1ccc(NC(=O)C2C3C=CC4(O3)C2C(=O)N(CCCN2CCOCC2)C4C(=O)NC2CCCCC2)cc1 (centres undefined)	none
CC(C)(C)OC(=O)NC(Cc1ccccc1)C(=O)N1CCC(C(=O)NCC(=O)Nc2ccc(F)cc2)CC1 (centres undefined)	MEX-5 binding -56.5
CC(Sc1ccc2nnc(-c3ccc(F)cc3)n2n1)C(=O)O (centres undefined)	none
O=C1c2cccc3c(N4CCCCC4)ccc(c23)C(=O)N1c1ccccc1O	MEX-5 binding -55.7
CCOC(=O)c1ccc(CC(=O)c2ccc(O)c(O)c2O)o1	MEX-5 binding -27 (no result: VLA-4 inh)
Cc1cc(C)c[n+](-c2[nH]c(=O)sc2/C=N/NC([S-])=Nc2ccccc2)c1	MEX-5 binding -49.0
O=C1C=CC(=O)N1c1ccc(-c2nc3ccccc3o2)cc1	V-ATPase pHluor 20.3 (no result: VLA-4 inh, MEX-5 binding, GASC-1 inh)
CCOC(=O)Cc1c(C)nc(Cc2ccc(OC(C)C)cc2)[nH]c1=O	none
O=S(=O)(NNc1nccc(C(F)(F)F)n1)c1cccc(Cl)c1Cl	Granule exo inh 83
CCO[C@@H]1OC(C(=O)O)=C[C@H](c2ccccc2)[C@H]1CCCO	none (no result: VLA-4 inh)
C[C@H](CO)N1C[C@H](C)[C@@H](CN(C)S(=O)(=O)c2ccc(F)cc2)Oc2ccc(NC(=O)C3CC3)cc2C1=O	GASC-1 inh 62.0 (no result: MEX-5 binding)
O=c1c2ccc(Cl)cc2nc(-c2cccc(C(F)(F)F)c2)n1O	V-ATPase pHluor 10.6
Cc1cccc(C)c1-n1nnnc1C1(C)CCC(=O)N1Cc1cccnc1 (centres undefined)	none (no result: VLA-4 inh, V-ATPase pHluor, MEX-5 binding, GASC-1 inh)
CC(NC(=O)C12CC3CC(CC(O)(C3)C1)C2)c1ccc(Cl)cc1Cl (centres undefined)	none
CN1C(=O)/C(=C/c2ccc3c(c2)OCO3)N=C1c1ccccc1	MEX-5 binding -33
Cc1ccc(CN2C(=O)C[C@@H](NC(=O)OCC3c4ccccc4-c4ccccc43)C/C=C\C2c2ccc(C)cc2)cc1 (some centres undefined)	none (no result: VLA-4 inh, MEX-5 binding, GASC-1 inh)
CCOc1ccccc1-n1c(SCC(N)=O)nnc1-c1cccnc1	none
CN(CC(=O)Nc1cc(Cl)ccc1C#N)C1CCS(=O)(=O)C1 (centres undefined)	none (no result: MEX-5 binding)
O=C(Cn1c(=O)oc2cc(S(=O)(=O)N3CCCC3)ccc21)N1CCN(c2ccccc2)CC1	none
Cc1[nH]c2ccc(C(=O)NCc3ccccn3)cc2c1C	none
O=C(O)C1C2C=CC(O2)C1C(=O)Nc1ccccc1C(F)(F)F (centres undefined)	Granule exo inh 83.1
CCc1nnc(NS(=O)(=O)c2ccccc2)s1	none
COc1ccccc1CNCC(O)Cn1c2ccccc2c2ccccc21 (centres undefined)	Granule exo inh 87
Cc1cc[n+](-c2[nH]c(=O)sc2/C=N/NC([S-])=Nc2ccccc2)cc1	none
CC(=O)Nc1ccc(CN2CCN(CCc3ccccc3)C(CCO)C2)cc1 (centres undefined)	none
COc1ccccc1OCc1ccc(C(=O)N2CCN(C(=O)c3ccco3)CC2)cc1	none
COc1ccc(Nc2nc3ccccc3nc2NS(=O)(=O)c2cccs2)c(OC)c1	MEX-5 binding -40.0
COc1cccc(Nc2nc3ccccc3nc2NS(=O)(=O)c2cccs2)c1	none
Oc1ccc(-c2csc(Nc3ncccn3)n2)c(O)c1	V-ATPase pHluor 15
CCOc1ccc(C(C)=O)cc1N1C(=O)C2C3C=CC(O3)C2C1=O (centres undefined)	Granule exo inh 104.6
COc1ccccc1CCC(=O)OCC(=O)c1c(N)n(CC(C)C)c(=O)n(C)c1=O	none
Cc1ccc(C(=O)NCC(c2ccco2)N2CCc3ccccc32)cc1 (centres undefined)	none
COC(=O)[C@@H](NCc1cccc(CN[C@H](C(=O)OC)c2ccccc2)c1)c1ccccc1	Granule exo inh 65.5, GASC-1 inh inconclusive
Nc1ccc2nc3c(=O)n(CCc4ccccc4)c(=O)[nH]c3nc2c1	V-ATPase pHluor 51.3, MEX-5 binding -52.0
COc1ccc2c(c1)C(c1ccc(C)o1)=NNC(c1ccccc1)=N2	none
CC(C)NC(=O)N(C)C[C@H]1Oc2ccc(NS(=O)(=O)c3ccccc3)cc2C(=O)N([C@H](C)CO)C[C@H]1C	GASC-1 inh 54.0 (no result: MEX-5 binding)
Cc1ccc(N2CN(S(=O)(=O)c3cccc([N+](=O)[O-])c3)c3nc4ccccc4nc32)cc1	none
Cc1nnc(N2C(=O)c3cccc4c([N+](=O)[O-])ccc(c34)C2=O)s1	Granule exo inh 86
Cc1cccc(N(C(=O)c2snc(C(N)=O)c2N)C(C(=O)NCC2CCCO2)c2ccc(N(C)C)cc2)c1C (centres undefined)	Granule exo inh 66.0
CCCS(=O)(=O)NC(=O)C1(C)CCCN(C(=O)c2ccc(OC)cc2OC)C1 (centres undefined)	none (no result: VLA-4 inh, V-ATPase pHluor, MEX-5 binding, GASC-1 inh)
COc1ccc(CCC(C)NC2C3CC4CC(C3)CC2C4)cc1 (centres undefined)	V-ATPase pHluor 16 (no result: VLA-4 inh)
COc1ccc(NC(=O)C2CCCN(S(C)(=O)=O)C2)cc1OC (centres undefined)	none
Cc1cc(C)c(S(=O)(=O)Nc2cc(SCC(=O)O)c(O)c3ccccc23)cc1C	MEX-5 binding -56.5 (no result: V-ATPase pHluor, Granule exo inh, m5-HT2A agonist)
O=c1[nH]c(-[n+]2ccccc2)c(/C=N/NC([S-])=Nc2ccccc2)s1	MEX-5 binding -82.2
Cc1ccc(N2C(=O)c3cccc4c(N5CCN(C)CC5)ccc(c34)C2=O)c2cccnc12	MEX-5 binding -58.3 (no result: V-ATPase pHluor, Granule exo inh, m5-HT2A agonist)
Cc1nc(-c2nc(-c3c(C(=O)NNC(=O)Nc4ccccc4)noc3C)cs2)cs1	none
CSc1nnnc2ccccc12	none (no result: VLA-4 inh, MEX-5 binding, GASC-1 inh)
Cc1ccnc(N2C(=O)c3cccc4c([N+](=O)[O-])ccc(c34)C2=O)c1	Granule exo inh 77
Cc1ccc(C(=O)COC(=O)COc2ccccc2[N+](=O)[O-])s1	none (no result: MEX-5 binding)
COC(=O)c1ccc2nc(NC(=O)CN3C(=O)CCC3=O)sc2c1	none
CC(=NNc1nc2ccccc2s1)c1ncccn1	Granule exo inh 102.3 (no result: VLA-4 inh, MEX-5 binding, GASC-1 inh)
O=C(C1CCCC1)N1CCC(CO)(Cc2ccccc2Cl)CC1	none
COc1ccc(-c2nc(CN3CCN(c4ccccc4OC)CC3)c(C)o2)cc1	none
O=C(Cc1ccccc1)NS(=O)(=O)c1ccc(N=NN2CCOCC2)cc1	none
O=c1cc(NC2CCCCCC2)[nH]c(=O)[nH]1	GASC-1 inh 54.2
Cc1ccc2c(c1)C(N1CCCC1=O)CC(c1ccco1)N2 (centres undefined)	Granule exo inh 87.3
CC(C)=CCN1CCN(Cc2cn[nH]c2C2CCCCC2)CC1CCO (centres undefined)	GASC-1 inh 53.3 (no result: V-ATPase pHluor, Granule exo inh, m5-HT2A agonist)
O=C1C=CC(=O)N1CCNc1ncc(C(F)(F)F)cc1Cl	V-ATPase pHluor 13 (no result: VLA-4 inh)
CCCCOc1ccc(C(=O)NCC(=O)NNC(=O)C2COc3ccccc3O2)cc1 (centres undefined)	none (no result: MEX-5 binding)
